High-throughput results deposited in PubChem by National Center for Advancing Translational Sciences (NCATS).
Compounds with a hit are over-represented: about 7.9% of the library has one in this group of screens.
HCMV antiviral: blocks human cytomegalovirus replication; HFF cells, HCMV-luciferase reporter, 72 h; active compounds read low; activity change, negative = inhibition, % at 57.5 µM; 4.5% of 410,000 active; AID 1259415; in the data active = activity change below about -60%; inconclusive = no clear call, values can overlap the other calls; inactive = above about -39%
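Cell-based, HFFs, 1000 cells/well, 16 h 37C; cpds in DMSO + HCMV-luc, MOI 1 PFU/cell; 72 h 37C; OneGlo luminescence after 5 min RT; norm. to buffer vs Salinomycin 10uM.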
LASV entry inh: inhibitors of Lassa virus binding or cell entry; AID 540256; Potency, µM (series often up to 37.9 µM), inactives show top-dose activity change, negative = inhibition, hits mostly inhibitors; 1.2% of 300,000 active; Lassa virus pseudotype entry inhibition, cell reporter; calls by dose curve; tested in HEK293 cells; note: potency is the fitted concentration of half-maximal effect; nearly all actives have a fitted effect of over 50% in size
FMDV inh: antivirals against foot and mouth disease virus; FMDV antiviral cell-based qHTS; Potency, µM (titrated, usually from 57.9 µM), without a hit: at the top dose activity change, negative = inhibition, usual class: inhibitors; 1.2% of 410,000 active; calls by dose curve; tested in HEK293T cells; note: read-out not given here; potency is the fitted concentration of half-maximal effect; nearly all actives have a fitted effect of over 45% in size
MARV entry inh: blocks Marburg virus binding to or entry into cells. Marburg virus pseudotyped entry inhibition, cell reporter. Potency, µM (titrated, usually from 37.8 µM), for inactives: at the top dose activity change, negative = inhibition, actives largely listed as inhibitors. 1.8% of 300,000 active. AID 540276; calls by dose curve; tested in HEK293 cells; note: potency is the fitted concentration of half-maximal effect
HCV inh: blocks hepatitis C virus; Huh7.5.1 HCVcc-Cre infection, luciferase reporter, 44 h; Potency, µM (series often up to 41.8 µM), for inactives: at the highest dose activity change, negative = inhibition, actives largely listed as inhibitors; 3.4% of 340,000 active; AID 651820; active = well fitted inhibition curve with a large enough effect; inconclusive = small, poorly fitted or top-dose-only effect, or another doubt; inactive = no such curve, though single readings can be large or run the other way; note: potency is the fitted concentration of half-maximal effect
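Infectious HCV cell culture screen: compound-treated cells (1,000/well, pre-plated 4 h) are infected with HCVcc-Cre at roughly 0.5 moi and grown 44 h. Infection is quantified by luciferase signal after 15 min substrate incubation at room temperature.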
The depositor's hits bear a star; ? = inconclusive; . = no result shown; + = active, no number; ! = a repeat was not active; [ ] = dose if it differs, or a comment. % is set by controls: 0 for no effect and ±100 for the full control effect.

SMILES | HCMV antiviral | LASV entry inh | FMDV inh | MARV entry inh | HCV inh
O=C(CCSc1ccc(Cl)cc1)c1ccco1 | -64.0* | . | -12.0% | . | ?
CCC[C@H]1[C@@H](NS(=O)(=O)c2ccc(-c3ccccc3)cc2)CC[C@@]23CCCN2C(=O)CCC[C@@H]13 | -6.1 | . | . | . | .
CCOC(=O)N1CCN(C(=O)c2cc3c(s2)-c2ccc(Cl)cc2S(=O)(=O)C3)CC1 | -62.0* | . | ? | . | -9.1%
COc1ccccc1CCC(=O)Nc1ccc2c(c1)c(=O)n(C)n2Cc1ccc(F)cc1 | 11.9 | . | -28.7% | . | .
C=C1C(=O)OC2C1CCC(C)=C1C(=O)C3OC3(C)C12 (centres undefined) | -77.7* | . | 28.2µM* | . | 10µM*
CN(CC(=O)Nc1cc(S(=O)(=O)N2CCCC2)ccc1Cl)Cc1ccc2c(c1)OCO2 | ? | . | -20.3% | . | 6.31µM*
CC(C)CC(=O)Nc1ccc2c(c1)oc1ccccc12 | 104.9 | ? | 61.8% | ? | 22.4µM*
CCN(CC)C1=CC(=[N+]2CCCC2)CC(C)(C)C1 | -95.4* | ? | ? | 1.26µM* | ?
COc1ccc(CCCc2nnc(SCC(=O)Nc3nccs3)n2C)cc1C | 6.2 | 20.6µM* | -27.2% | 4.4% | -13.5%
O=C(N[C@H]1CC[C@@]23CCCN2C(=O)CCC[C@H]3[C@H]1Cc1ccccc1)c1ccccc1 | 6.4 | . | . | . | .
Cc1ccc(NC(=S)/C(=C(\[O-])c2ccc(F)cc2)[n+]2ccccc2)cc1 | -72.9* | 1.7% | 34.6% | -18.6%[46.1 µM] | -11.2%
COc1ccc(-c2nnc3sc(COc4ccc(C)cc4)nn23)cc1 | -3.2 | 12.6µM* | -3.0% | -0.7% | 23.0%
CN1C(=O)COCc2cc(-c3ccc(F)c(Cl)c3)ccc21 | 52.4 | . | . | . | .
C/C(=N\NC(=O)c1cccc(N/N=C(\C)c2cc(O)ccc2O)c1)c1cc(O)ccc1O | -78.0* | ? | 0.0% | ? | ?
Cc1nnc(SCC(=O)NCC2COc3ccccc3O2)s1 (centres undefined) | -36.2 | 9.1% | 0.0% | 2.5% | -5.9%
CCc1ccc(N/C(SC)=C(/C#N)C(N)=O)cc1 | 6.9 | -1.7% | -13.1% | -1.9% | -19.6%
O=C(NCc1ccccc1Cl)c1ccc(S(=O)(=O)NCc2ccco2)cc1 | -18.6 | 1.0% | 3.3% | ? | -1.2%
Cc1sc(NC(=O)c2ccco2)c(C(c2cccnc2)N2CCC(C)CC2)c1C (centres undefined) | -92.8* | 20.6µM* | 17.8µM* | ? | 8.91µM*
CCCCOC(=O)c1ccc(Nc2ncnc3nc[nH]c23)cc1 | 82.4 | 3.3% | 37.6% | 12.9% | 2.3%
Cc1ccccc1CNC(=O)C(=O)NCCC1CCCCN1S(=O)(=O)c1cccs1 (centres undefined) | -28.9 | ? | -10.4% | 10µM* | ?
COc1ccc(-c2cn3ccccc3n2)cc1 | 21.7 | . | -23.4% | . | 5.4%
COc1ccc(-c2csc(NC(=O)c3cc(C)oc3C)n2)cc1OC | -8.4 | ? | ? | ? | ?
COC(=O)C1=C(C)N(c2ccc(Cl)cc2)/C(=C/c2ccc(O)cc2)C1=O | -20.5 | -20.4% | 25.1µM* | ? | ?
Fc1cccc(NC(=S)NNc2ccccc2)c1 | ? | . | 61.0% | . | -5.9%
C=CCN1C(=O)/C(=C/c2ccc(N(C)C)cc2)S/C1=N\c1nnc(CC)s1 | . | . | . | 0.9% | 11.2%
SMILES | HCMV antiviral | LASV entry inh | FMDV inh | MARV entry inh | HCV inh
c1ccc2c(c1)ccc1ccccc12 | ? | . | 1.7% | . | 2.3%
COc1ccc(CN2C(=O)C(n3ccc4ccccc43)c3cc(Cl)ccc32)cc1 (centres undefined) | -83.7* | . | . | . | .
COC(=O)C1=C(C)N=C2S[C@H](C)C(=O)N2[C@@H]1/C=C\c1ccccc1OC | . | . | . | 1.9% | .
O=C1c2cccc(OCc3ccc(F)cc3)c2CCN1Cc1ccc(F)cc1 | -82.4* | ? | ? | ? | 6.31µM*
Cc1c(C(=O)NCC(C)(C)N2CCOCC2)cnn1-c1nccc(-c2cccs2)n1 | . | . | -6.1% | . | .
CCCn1c(SCC(=O)c2cc(C)n(-c3ccc4c(c3)OCO4)c2C)n[nH]c1=O | -26.3 | ? | ? | ? | ?
O=C(N/N=C\c1ccc([N+](=O)[O-])s1)C1COc2ccccc2O1 (centres undefined) | -3.6 | . | -17.8% | . | 10µM*
CCN(CC)c1ccc(/C=C2/SC(=O)N(C(C)C)C2=O)o1 | -86.0* | ? | 10.6% | ? | ?
O=C(NCCCN1CCN(c2ccc(F)cc2)CC1)Nc1ccccc1Cl | -14.9 | -4.6%[46.1 µM] | -9.0% | ? | .
COc1ccccc1/C=C/C1(C(=O)NC2CCCC2)CC(=O)N1c1ccc(C)cc1 (centres undefined) | -98.4* | -27.5% | -20.7% | ? | ?
COc1ccc(S(=O)(=O)NCCc2ccccn2)cc1 | -39.2 | ? | 40.2% | 5.6%[46.1 µM] | -3.7%
COc1ccccc1NC(=O)c1ccc2oc(=O)c(S(=O)(=O)c3ccccc3)cc2c1 | 15.2 | ? | 28.2µM* | 6.5%[46.1 µM] | .
Cc1ccc(-c2cc(C(=O)OCC(=O)N(C)C3CCS(=O)(=O)C3)c3ccccc3n2)c(C)c1 (centres undefined) | 23.8 | 2.8% | -23.3% | 6.7% | 20.9%
NC(=O)c1nc[nH]c1C(=O)Nc1cccc(NC(=O)c2cccc(C(F)(F)F)c2)c1 | 2.6 | . | -24.3% | . | 1.8%
O=C(COc1ccc(-n2ccnc2)cc1)Nc1cccc(Cl)c1 | -64.4* | -1.3% | ? | ? | ?
S=C(NCc1cccs1)Nc1cccc(Cl)c1 | -69.4* | -12.0% | 33.4% | 1.4% | -15.6%
CC(=O)C1=C(O)C(=O)N(Cc2ccccc2)C1c1ccc([N+](=O)[O-])cc1 (centres undefined) | -37.5 | . | . | . | .
COc1cccc(CNC(=O)CCCn2nc(C)c3c(C)n(-c4ccc(C)cc4)nc3c2=O)c1OC | ? | 8.5%[46.1 µM] | ? | -16.6%[46.1 µM] | 12.6µM*
CC(C)Nc1ncnc2ccc(Br)cc12 | -95.9* | ? | ? | ? | ?
C=CCn1c(O)c(/C=C2/C=CC=N2)c(=O)[nH]c1=O | 14.8 | . | -5.7% | . | -0.1%
Cc1ccc(Nc2c3c(nc4nc(-c5cccs5)nn24)CCCC3)cc1F | 27.0 | ? | ? | . | .
Cc1cc(C)cc(N2Cc3ccccc3C2)c1 | 14.9 | . | -2.6% | -5.1% | 22.0%
O=c1oc2ccc(Br)cc2cc1S(=O)(=O)c1ccc(F)cc1 | . | -19.5% | 28.2µM* | -5.9% | ?
C=CCn1c(=O)n([C@@H]2O[C@H](CO)[C@@H](O)[C@H]2O)c2nc(N)[nH]c(=O)c21 | . | . | -5.2% | . | .
Cc1ccccc1C(=O)Nc1ccc2c(c1)CCCN2C(=O)c1cccs1 | + | 0.891µM* | -29.5% | . | ?
CN(C)CCCN1C(=O)c2cc3ccccc3cc2C1=O | 18.9 | . | -4.5% | . | 12.5%
O=C(Nc1ccc(Cl)cc1F)c1cc(S(=O)(=O)NC2CCCCCC2)ccc1F | 0.0 | ? | 27.3% | . | .
